Bioassay records from PubChem BioAssay.
An excerpt weighted towards active compounds, which were near 2.4% of everything screened.
L3MBTL1 inh: blocks human L3MBTL1. AlphaScreen L3MBTL1–H3K9me1 peptide binding. Potency, µM (series often up to 57.1 µM), inactives show at the highest dose activity, negative = inhibition, most hits filed as inhibitors. 0.66% of 230,000 active. Q9Y468. AID 485360; further: on the % scale 0 is the no-effect control and ±100 the full control effect; nearly all actives have a fitted effect of over 60% in size
Target sequence (Q9Y468 whole entry, looked up): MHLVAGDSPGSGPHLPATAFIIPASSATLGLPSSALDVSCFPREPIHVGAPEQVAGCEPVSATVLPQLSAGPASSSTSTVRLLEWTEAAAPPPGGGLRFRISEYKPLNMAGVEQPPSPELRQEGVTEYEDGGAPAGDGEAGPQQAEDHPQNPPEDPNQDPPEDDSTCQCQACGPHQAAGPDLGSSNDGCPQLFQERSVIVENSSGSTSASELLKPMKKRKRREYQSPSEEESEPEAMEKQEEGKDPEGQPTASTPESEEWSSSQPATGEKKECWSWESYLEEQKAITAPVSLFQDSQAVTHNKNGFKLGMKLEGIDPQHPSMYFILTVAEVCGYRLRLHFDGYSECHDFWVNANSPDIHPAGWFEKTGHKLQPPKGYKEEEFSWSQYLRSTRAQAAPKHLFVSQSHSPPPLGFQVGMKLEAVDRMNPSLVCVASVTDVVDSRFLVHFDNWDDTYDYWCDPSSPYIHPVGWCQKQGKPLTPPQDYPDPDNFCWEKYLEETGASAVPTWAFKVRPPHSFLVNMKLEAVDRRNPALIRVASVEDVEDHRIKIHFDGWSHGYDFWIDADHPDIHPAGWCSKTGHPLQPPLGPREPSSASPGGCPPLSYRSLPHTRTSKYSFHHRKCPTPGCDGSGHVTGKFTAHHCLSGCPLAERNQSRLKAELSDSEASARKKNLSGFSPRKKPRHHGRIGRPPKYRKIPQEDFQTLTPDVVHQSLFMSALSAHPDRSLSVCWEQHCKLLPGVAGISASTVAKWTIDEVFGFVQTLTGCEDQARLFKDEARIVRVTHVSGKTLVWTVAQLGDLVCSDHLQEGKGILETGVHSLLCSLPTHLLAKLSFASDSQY
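AlphaScreen proximity signal between nickel-chelate acceptor and streptavidin donor beads (final 10 ug/mL) reports binding of 50 nM L3MBTL1 to 75 nM biotin-H3 K9me1 peptide; complex incubated with compounds 30 min at room temperature; cefsulodin titration as control.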
Pol eta inh: DNA polymerase eta (human) inhibition; Q9Y253; recombinant Pol eta, fluorescent DNA replication assay; Potency, µM (titrated, usually from 114 µM), for the others: top-dose activity change, negative = inhibition, hits mostly inhibitors; 1.2% of 390,000 active; further: on the % scale 0 is the no-effect control and ±100 the full control effect
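Fluorescent replication assay: 50 nM final substrate added after a 15 min room-temperature compound preincubation with 10 nM enzyme. Signal taken at 0 min and again at 10 min.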
Pol iota inh: inhibitors of human DNA polymerase iota | Q9UNA4 | Pol iota fluorescent replication assay, 10 min | Potency, µM (series often up to 115 µM), without a hit: top-dose activity, negative = inhibition, actives largely listed as inhibitors | 1% of 390,000 active | AID 588590
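Fluorescent replication assay read twice, at 0 min and 10 min after adding 50 nM (final) substrate. Enzyme (10 nM) and compounds were first incubated 15 min at room temperature; enzyme-free buffer wells were negative controls.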
Pol beta inh: inhibitors of human DNA polymerase beta. P06746. Pol beta primer extension/strand displacement, fluorescence kinetic. Potency, µM (series often up to 114 µM), inactives show at the top dose activity change, negative = inhibition, actives largely listed as inhibitors. 1.3% of 340,000 active; further: on the % scale 0 is the no-effect control and ±100 the full control effect
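Kinetic readout of DNA synthesis with strand displacement by Pol beta. Compound and 10 nM enzyme sit 15 min at room temperature; 50 nM substrate starts the reaction, read immediately and at 10 min.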
Pol kappa inh: DNA polymerase kappa (human) inhibition. Q9UBT6. 0.53% of 400,000 active. Potency, µM (highest dose often 107 µM), for the others: top-dose activity, negative = inhibition, actives largely listed as inhibitors. purified Pol kappa, fluorescent DNA synthesis assay, 10 min; further: on the % scale 0 is the no-effect control and ±100 the full control effect
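Pol kappa 10 nM + cpd, 15 min RT; start w/ substrate 50 nM final; fluorescence kinetic read, 0 and 10 min. Neg ctrl: buffer, no enzyme.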
* hit, by the source's call; ? = inconclusive; nt = no result given; ! = repeats disagree; [ ] = remark or other dose. The call rests on the fitted dose curve; in most records, active means well fitted curve in the direction sought with a large enough effect; inconclusive means small, poorly fitted or top-dose-only effect, or another doubt; inactive means no such curve, though single readings can be large; an effect the other way counts as inactive or inconclusive. Potency means the concentration at half of the fitted maximal effect.

SMILES	L3MBTL1 inh	Pol eta inh	Pol iota inh	Pol beta inh	Pol kappa inh
O=C(CCC(=O)Nc1ccc(Cl)cc1Cl)N/N=C/c1ccc([N+](=O)[O-])o1	-12.2%	-27.6%	56.2µM*	-20.1%	-25.0%
O=c1cc(CN2CCN(S(=O)(=O)c3ccc4c(c3)OCCO4)CC2)c2ccc(O)cc2o1	nt	?	35.5µM*	35.5µM*	?
O=C(O)c1cc(N(Cc2ccccc2O)Cc2ccccc2O)ccc1O	nt	nt	14.1µM*	nt	44.7µM*
CCc1ccc(S(=O)(=O)c2c(C(=O)c3ccccc3)cnc3ccc(CC)cc23)cc1	nt	-9.5%	34.2%	2.8%	-2.5%
COc1ccc([N+](=O)[O-])cc1NC(=O)CCS(=O)(=O)c1ccc(Br)cc1	nt	50.1µM*	8.9%	15.8µM*	?
COc1ccc([C@]23Cc4cc(OC)c(OC)cc4C(O2)C2=C(CCCC2=O)O3)cc1	nt	nt	nt	-23.9%[22.9 µM]	nt
Cc1cc(NC(=O)c2cc(-c3ccco3)on2)n(-c2ccccc2)n1	-12.0%	-5.3%	89.1µM*	?	-27.1%
O=C1c2ccc(Oc3cccc([N+](=O)[O-])c3)cc2C(=O)N1c1ccccn1	nt	1.0%	-26.4%	-1.0%	-2.4%
CCc1ccccc1NC(=O)CCS(=O)(=O)c1ccc(C)cc1	nt	-1.0%	-7.9%	2.5%	10.2%
COc1ccc(NC(=O)c2cc(-c3ccc(OC)c(OC)c3)on2)cc1OC	nt	-3.6%	-10.9%[58.9 µM]	25.4%	-21.5%
Cc1[nH][nH]c(=O)c1C(c1c(C)[nH][nH]c1=O)c1cn(Cc2ccccc2Cl)c2ccccc12	-28.0%	?	5.62µM*	-15.5%	-15.0%
COCCNC(=O)CCCn1c(SCC(=O)c2ccc(Br)cc2)nc2c(sc3ccccc32)c1=O	nt	11.2%	26.6%	-5.6%	-8.2%
CC(C)CCn1c(O)c(N=Nc2ccccn2)c2ccccc21	-6.0%	-24.2%	30.5%	-1.8%	-5.3%
Cc1ccc(NC(=O)CN(CCc2ccccc2)S(=O)(=O)c2ccccc2)c(C)c1	nt	-9.2%	4.3%	3.3%	-11.7%
NCC(O)COc1cccc2ccccc12 (configuration not stated)	nt	nt	nt	nt	6.6%[19.4 µM]
N#C/C(=C\c1ccc(-c2cccc(Cl)c2)o1)C(=O)Nc1cccc(C(F)(F)F)c1	nt	-0.9%	89.1µM*	-19.9%	-25.4%
Cc1cc(NC(=O)CSc2nnc(NC(=O)C3CC(=O)N(c4ccccc4C)C3)s2)no1 (configuration not stated)	-9.6%	?	-26.4%	?	-15.5%
Cn1c2ccccc2c2cc(/C=N/NC(=O)c3ccc(N)cc3)ccc21	nt	?	?	10µM*	?
COc1ccc(-c2oc3ccccc3c(=O)c2O)cc1	nt	nt	nt	nt	-4.7%[19.4 µM]
COc1c(O)cc(O)cc1O	nt	nt	nt	nt	25.1µM*
Cc1cc(C)cc(NC(=O)CCCn2c3ccccc3c(=O)c3ccccc32)c1	nt	-21.7%	-23.9%	-22.8%	-5.5%
O=C(N/N=C/c1ccncc1)c1cc(-c2ccc(Br)s2)[nH]n1	nt	79.4µM*	?	22.4µM*	-21.4%
O=[N+]([O-])c1ccc(Sc2cccc[n+]2[O-])c2nonc12	?	4.47µM*	3.55µM*	20µM*	31.6µM*
CC1CCc2nc3ccc(S(=O)(=O)N4CCC(C(=O)NCc5ccccc5Cl)CC4)cc3c(C(=O)O)c2C1 (configuration not stated)	nt	?	50.1µM*	39.8µM*	?
O=C(NOC(=O)c1ccccc1F)c1ccc(OC(F)F)cc1	4.5%	1.1%	27.9%	-2.9%	-13.6%
SMILES	L3MBTL1 inh	Pol eta inh	Pol iota inh	Pol beta inh	Pol kappa inh
CCN(CC)S(=O)(=O)c1ccc(S(=O)(=O)NCc2cccs2)cc1	nt	-1.7%	5.5%	39.4%	-9.3%
CC(=O)N1CCc2cc(Br)cc(S(=O)(=O)N3CCC(C(=O)Nc4cccc(C)c4C)CC3)c21	nt	-15.9%	?	44.7µM*	-23.2%
O=C(N/N=C/c1ccc(O)c2ncccc12)c1cccc(Br)c1	7.94µM*	-18.0%	53.1%	-20.2%	-10.2%
OCCCCCN=c1cc(-c2ccccc2)oc2ccc(Cl)cc12	-3.7%	-22.6%	-23.4%	35.5µM*	-25.5%
O=c1[nH]c(O)c(/C=C2\C=Nc3ccc(Br)cc32)[nH]1	-0.1%	?	26.4%	20µM*	-13.0%
CC(C)OC(=O)c1cn(-c2ccccc2)nc1-c1ccco1	-6.5%	?	?	39.8µM*	?
Cc1noc(C)c1C(=O)N1CCC[C@@]2(CCN(Cc3ccc(C#N)cc3)C2)C1	nt	nt	nt	nt	-16.2%[60.1 µM]
O=C(Cn1nc(C(=O)O)c2ccccc2c1=O)Nc1cc(S(=O)(=O)N2CCOCC2)ccc1Cl	1.5%	-9.9%	?	nt	9.3%
